# Results published in PubChem BioAssay (NCATS).
# Several values for one entry are separate records, joined by “and”; a condition that tells them apart may be missing. Equal entries are not always repeated. Inconclusive results are not listed. A call without a number means that no potency is given here. Unmarked numbers belong to inactive results. Activity calls are given as the source filed them. Calls follow the shape of the dose curve; as a rule, active = well fitted curve in the direction sought with a large enough effect; inconclusive = small, poorly fitted or top-dose-only effect, or another doubt; inactive = no such curve, though single readings can be large; an effect the other way counts as inactive or inconclusive. *1 amine or outer side, *2 acyl side, *3 side chain or, on linkers, in order; H or OH if unused. Where a SMILES comes first, the peptide text is derived from it. Bridges are numbered along the chain shown (N, C = ends). [ ]: non-standard residue; d: D form. ξ: configuration not given here. ξPhe(βξ-Me) = CC(c1ccccc1)C(N)C(=O)O; X6 = O=C(CCC[*:2])[*:1]; 2Abz = Nc1ccccc1C(=O)O; GABA = NCCCC(=O)O
# Legend:
# [1] = Primary qHTS for inhibitors of nuclear receptor binding SET domain protein 2 (NSD2) in an isogenic RCH-ACV NSD2 p.E1099K mutant (9B) (AID 1645876)
# [2] = Primary qHTS for inhibitors of nuclear receptor binding SET domain protein 2 (NSD2) in an RCH-ACV wild type WT cells (2C) (AID 1645877)
# Also: nearly all actives have a fitted effect of over 70% in size.
# Potency is read from the fitted curve at half-maximal effect.
smiles,measurement,setting,value
CC1=CC2(O)/C=C/C(C)(O)CC(O)/C=C/C(=O)OC23C(=O)NC(CC(C)C)C3C1C (configuration not stated),Potency,[1],inactive
Clc1ccc2c(c1)C1=NCCN1c1c(-c3noc(C4CC4)n3)ncn1-2,Potency,[1],inactive
CCCCS(=O)(=O)Nc1ncnc(OCCOc2ncc(Br)cn2)c1-c1ccc(Br)cc1,Potency,[1],inactive
same,Potency,[2],inactive
CC1CCC23COC(=O)C2=CC(O)CC3C1(C)CCC1=CC(=O)OC1O (configuration not stated),Potency,[1],inactive
O=C(O[C@H]1[C@@H]2C=CO[C@@H](O[C@@H]3O[C@H](CO)[C@@H](O)[C@H](O)[C@H]3O)[C@@H]2[C@@]2(CO)O[C@@H]12)c1ccc(O)c(O)c1,Potency,[1],inactive
CC(C)Nc1cc(-c2c[nH]c(C(=O)N[C@H](CO)c3cccc(Cl)c3)c2)c(Cl)cn1,Potency,[1],20.5 µM (active) and 2.95 µM (active)
same,Potency,[2],8.17 µM (active) and 2.95 µM (active)
C[C@@H]1O[C@@H](O[C@H]2[C@H](O[C@H]3[C@H](O[C@H]4CC[C@@]5(C=O)C(CC[C@]6(C)C5CC=C5C7CC(C)(C)C[C@@H](O)[C@]7(C)CC[C@]56C)C4(C)C)O[C@H](C(=O)O)[C@@H](O)[C@@H]3O)OC[C@@H](O)[C@@H]2O)[C@H](O)[C@H](O)[C@H]1O (some centres not stated),"activity change, negative = viability loss",[1],-2.85% [at 9.23 µM]
C=CC1(C)C=C2C(=O)CC3C(C)(C)CCCC3(C(=O)O)C2(O)CC1 (configuration not stated),Potency,[1],inactive
same,Potency,[2],inactive
CCC(=O)N[C@@H]1Cc2ccccc2[C@H](c2ccccc2)C1,Potency,[1],inactive
C=C/C=C/[C@@H]1OC[C@H](/C=C/C=C/C)[C@H]1O,Potency,[1],inactive
C=CC1(C)CC(OC(=O)C(=C)C(O)COC(C)=O)C(C(=C)C(=O)OC)C(O)C1C(=C)CO (configuration not stated),Potency,[1],inactive
C=C1C[C@]23C[C@H]1CC[C@H]2[C@]1(C)CCC[C@@]2(CO)C(=O)O[C@H]([C@H]21)[C@@H]3O,Potency,[1],inactive
same,Potency,[2],inactive
CC(/C=C/[C@]1(O)[C@@]2(C)CO[C@@]1(C)C[C@@H](O)C2)=C\C(=O)O[C@@H]1O[C@H](CO)[C@@H](O)[C@H](O)[C@H]1O,Potency,[1],inactive
C=C1C[C@@]23CC[C@@H]4[C@](C)(C(=O)O)CCC[C@@]4(C)C2=CC[C@H]1C3,Potency,[1],inactive
same,Potency,[2],inactive
O=C(OCC12OC1C=CC(OC(=O)c1ccccc1)C2O)c1ccccc1 (configuration not stated),Potency,[1],inactive
CC(=O)NC(C(=O)OC1CCC(C)(C)C2CC=C3C(=O)OCC3(O)C12C)C(C)C (configuration not stated),Potency,[1],inactive
CCC(C)C1NC(=O)C2CCCN2C(=O)C(C(C)C)NC(=O)c2ccccc2NC(=O)C(Cc2ccc(O)cc2)NC(=O)C(C)NC(=O)C(C(C)O)NC1=O (configuration not stated) (cyclo([2Abz]VPITAY); configuration not given here),Potency,[1],inactive
same,Potency,[2],inactive
CC(C)(OC1OC(CO)C(O)C(O)C1O)C1CCC(O)(CO)C2CC(O)C(C)(O)C2C1 (configuration not stated),Potency,[1],inactive
same,Potency,[2],inactive
CC(C)CC1NC(=O)C(C(C)c2ccccc2)NC(=O)C(C(C)C)NC(=O)C(C)NC(=O)CCCNC(=O)C(Cc2c[nH]c3ccccc23)NC(=O)C(C)NC1=O (stereo not drawn) (cyclo([GABA]AV[ξPhe(βξ-Me)]LAW); configuration not given here),Potency,[1],inactive
same,Potency,[2],inactive
CC(=O)c1cnc2ccc(-c3cc(Cl)c(O)c(Cl)c3)nc2c1NC1CCC(CN(C)C)CC1 (configuration not stated),Potency,[1],30.3 nM (active) and 3.7 nM (active)
same,Potency,[2],38.2 nM (active) and 3.7 nM (active)
C=C1CCC(OC(C)=O)C2(C)CC3(O)OC(=O)C(C)=C3CC12 (configuration not stated),Potency,[1],inactive
C/C(=C\CCC(C(=O)O)C1CCC2(C)C3=C(CCC12C)C1(C)CCC(=O)C(C)(C)C1CC3)C(=O)O (configuration not stated),Potency,[1],inactive
CCNC(=O)CCC/C=C\C[C@@H]1[C@@H](/C=C/C(O)CCc2ccccc2)[C@@H](O)C[C@@H]1O (some centres not stated),Potency,[1],inactive
same,Potency,[2],inactive
O=C(OCc1cccc(O)c1O[C@@H]1O[C@H](CO)[C@@H](O)[C@H](O)[C@H]1O)C1(O)C(=O)C2C=CC1C1C=CC(=O)C(O)(C(=O)OCc3cccc(O)c3O[C@@H]3O[C@H](CO)[C@@H](O)[C@H](O)[C@H]3O)C21 (some centres not stated),"activity change, negative = viability loss",[1],-9.51% [at 9.23 µM]
O=C(c1ccccn1)c1cnn2c(-c3ccncc3)ccnc12,Potency,[1],inactive
CC[C@H](C)[C@@H]1NC(=O)[C@H](Cc2ccc(OC)cc2)NC(=O)CCCSC[C@@H](C(=O)N2CCC[C@H]2C(=O)N[C@@H](CC(C)C)C(=O)NCC(N)=O)NC(=O)[C@H](CC(N)=O)NC(=O)[C@H](CCC(N)=O)NC1=O (Y(Me)IQNCPLG-NH2; linker N-5 via X6),Potency,[1],inactive
same,Potency,[2],inactive
